Rab9 prom act: Rab9 promoter activation; Huh7 Rab9 promoter-luciferase reporter, luminescence, 24 h; Potency, µM (top dose mostly 9.22 µM), without a hit: at the highest dose activation, negative = inhibition, hits mostly activators; hit rate 2.8% among 320,000; note: % of control where 0% means no effect; nearly all actives have a fitted effect of over 60% in size
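Stable Rab9-luc Huh7, 1500 cells/well, 2 h settle; cmpd in DMSO, 24 h, 37 °C/5% CO2; luciferase reagent 10 min RT; luminescence.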
FLuc modulator: counter-screen for miR-21 project: firefly luciferase inhibitors or activators | purified FLuc, Km substrates, luminescence inhibition | Potency, µM (doses to about 57.5 µM), inactives show top-dose activity change, negative = inhibition, most hits filed as inhibitors | hit rate 6.9% among 360,000;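 note: plate controls were vehicle for no effect and reference inhibitor for full effect; nearly all actives have a fitted effect of over 55% in size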
Target sequence (P08659 whole entry, looked up): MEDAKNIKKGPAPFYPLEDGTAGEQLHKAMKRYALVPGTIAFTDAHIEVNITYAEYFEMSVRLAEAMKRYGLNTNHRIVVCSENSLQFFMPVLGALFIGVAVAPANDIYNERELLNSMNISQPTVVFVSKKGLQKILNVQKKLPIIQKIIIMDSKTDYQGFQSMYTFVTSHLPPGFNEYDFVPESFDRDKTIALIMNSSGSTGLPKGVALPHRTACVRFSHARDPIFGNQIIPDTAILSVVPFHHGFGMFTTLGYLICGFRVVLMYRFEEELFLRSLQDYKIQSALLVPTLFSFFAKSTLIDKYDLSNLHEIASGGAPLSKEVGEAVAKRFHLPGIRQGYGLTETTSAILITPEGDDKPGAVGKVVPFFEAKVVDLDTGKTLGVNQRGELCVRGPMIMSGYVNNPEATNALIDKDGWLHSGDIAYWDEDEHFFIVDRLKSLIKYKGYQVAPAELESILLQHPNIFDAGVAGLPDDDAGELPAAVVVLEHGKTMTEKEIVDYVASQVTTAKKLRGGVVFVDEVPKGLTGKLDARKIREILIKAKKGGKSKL
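Biochemical qHTS of compounds, final roughly 60 µM downward over six points, against 10 nM purified firefly luciferase using Km concentrations of substrates (10 uM D-luciferin, 10 uM ATP) in Tris acetate pH 7.5 buffer; luminescence output.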
SMN2 splice up: SMN2 splice variant enhancement; AID 1458; HEK293 SMN2-luciferase splicing reporter, luminescence, 30-36 h; Potency, µM (top dose mostly 46.1 µM), for inactives: at the top dose activity change, positive = activation, hits mostly activators; hit rate 2.8% among 210,000; note: % of control where 0% means no effect; nearly all actives have a fitted effect of over 55% in size
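qHTS luciferase splicing reporter: luminescence rises when SMN2 exon 7 is included in transfected HEK293 cells. Compound exposure lasted 30-36 h at 37C, with 4.5 mM final sodium butyrate as control, followed by a ONE-Glo read.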
ELG1 genotoxic: induces genotoxicity in HEK293T cells with luciferase-tagged ELG1; HEK293T ELG1-luciferase reporter, luminescence, 16 h; Potency, µM (top dose mostly 46 µM), for the others: at the top dose activity change, positive = activation, hits mostly activators; hit rate 1.3% among 330,000; AID 504466; note: % of control where 0% means no effect; nearly all actives have a fitted effect of over 60% in size
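16 hr compound incubation (37 °C, 5% CO2) of HEK293T cells carrying luciferase-tagged ELG1; luciferase then measured by ONE-Glo luminescence after 30 min at RT.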
ELG1 DNA repair: blocks ELG1-dependent DNA repair in HEK293T cells; HEK293T ELG1-luciferase reporter, luminescence, 16 h; DNA damage induced by 5-fluorouridine; Potency, µM (titrated, usually from 46.1 µM), without a hit: at the top dose activity change, negative = inhibition, most hits filed as inhibitors; hit rate 2.3% among 330,000; note: % is set by controls: 0 for no effect and ±100 for the full control effect; nearly all actives have a fitted effect of over 55% in size
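In this reporter screen, reduction of luminescence relative to DMSO vehicle indicated activity. Compounds and 5-fluorouridine were added together to 2,000 cells per well, incubated for 16 hr at 37 °C, then developed with ONE-Glo.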
NPC1 prom act: activates the NPC1 promoter | Huh7 NPC1 promoter luciferase reporter, 24 h | Potency, µM (top dose mostly 9.22 µM), without a hit: at the highest dose activation, usual class: activators | hit rate 2.4% among 320,000 | AID 485313; note: % of control where 0% means no effect; nearly all actives have a fitted effect of over 60% in size
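In 1536-well qHTS, Huh7 cells harboring an NPC1 promoter–luciferase construct received compound for 24 h; activation was quantified by luminescence following luciferase reagent addition.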
* hit, by the source's call; ? = inconclusive; . = not tested or not shown; ! = repeats disagree; [ ] = another dose, or the depositor's remark. Shown are actives, neighbours in structure and some others; about 9.2% of the full set was active somewhere. Calls come from the whole dose curve; as a rule, active = well fitted curve in the direction sought with a large enough effect; inconclusive = small, poorly fitted or top-dose-only effect, or another doubt; inactive = no such curve, though single readings can be large; an effect the other way counts as inactive or inconclusive. Potency is the fitted concentration of half-maximal effect.

SMILES	Rab9 prom act	FLuc modulator	SMN2 splice up	ELG1 genotoxic	ELG1 DNA repair	NPC1 prom act
COc1ccccc1C1C(C(=O)c2cc3ccccc3o2)=C(O)C(=O)N1CCN1CCOCC1 (configuration not stated)	16%	13µM*	4%	-1%	2%	-2%
COc1ccc(C(=O)Nn2c(SCC(=O)NCc3ccccc3)nc3ccccc3c2=O)cc1	0.13µM*	2.7µM*	?	0.082µM*	?	0.4µM*
CC(=O)OC1CC2C(C)(C)C(O)C=C[C@@]2(C)C2CC[C@@]3(C)C(c4ccoc4)OC(=O)C4OC43[C@]12C (some centres not stated)	.	.	-2%	.	.	.
CCOC(=O)c1sc(NC(=O)c2ccoc2C)c(C(N)=O)c1C	1%	-2%	.	-6%	8.2µM*	-1%
COc1ccc(NS(=O)(=O)c2ccc3oc(Nc4ccc5c(c4)OCCO5)nc3c2)cc1	13%	19µM*	7%	3%	?	1%
CC(=O)Oc1ccc(C(=O)NCCc2ccccc2)cc1	0.5µM*	9.5µM*	8.9µM*	15%	?	0.4µM*
Cc1ccccc1OCC(O)CN1C(=O)c2ccccc2C1=O (configuration not stated)	4%	13µM*	.	9%	19%	3%
COc1cc(C(=O)Nc2sc3c(c2C(=O)O)CCC(C)C3)cc(OC)c1OC (configuration not stated)	-1%[1.84 µM]	-16%	.	-15%	2.9µM*	-5%
S=C(NCCCN1CCOCC1)N1CCN(c2cccc(Cl)c2)CC1	4%	1%	.	-15%	-12%	-3%
CCOc1ccc(-c2cc(CCCC(=O)N3CCN(c4ccc(OC)cc4)CC3)no2)cc1	-1%	?	-36%	0%	-23%	0%
Cc1cccc(-n2ncc3c(N4CCCC4)ncnc32)c1	0.63µM*	0.95µM*	1.6µM*	?	?	0.5µM*
O=c1nc2n(c3ccccc13)Cc1ccccc1-2	-2%	6%	12%	-1%	0%	-2%
Nc1nc(SCc2ccccc2)[nH]c(=O)c1-c1ccccc1	?	19µM*	13µM*	12µM*	?	?
COCCN(C(=O)c1cccc(N2C(=O)CCC2=O)c1)c1nc(-c2ccc([N+](=O)[O-])cc2)cs1	-7%	0%	.	-4%	5.8µM*	-2%
Cc1cc(=O)oc2cc(NC(=O)C(C)Oc3cccc(Cl)c3)ccc12 (configuration not stated)	2%	1%	.	8%	?	10%
CCCCCC(=O)N1CCN(S(=O)(=O)c2ccc3c(c2)OCCO3)CC1	1%	-1%	.	1%	-1%	0%
Cc1nn(-c2ccccc2Cl)c(Cl)c1/C=N/Nc1nc2ccccc2s1	-31%	0.17µM*	-90%	23%	?	-20%
CCOc1ccc(NC(=O)COc2ccc3c(c2)CCC3)cc1OC	0%	-3%	.	-1%	-3%	-12%
O=C(O)c1ccc2c(=O)n(-c3ccccc3F)c(=S)[nH]c2c1	2%	-14%	-33%	25%	-3%	1%
COc1ccc(/C=C/C(=O)NC(=S)NNC(=O)c2cccnc2)cc1	-1%	24µM*	4%	0%	1%	-1%
CCOC(=O)N1CCN(Cc2nc3ccc([N+](=O)[O-])cc3c(=O)n2-c2ccccc2F)CC1	-8%	0%	.	-1%	?	-8%
CN(c1cccc(NC(=O)CN(c2cccc(Cl)c2)S(=O)(=O)c2ccccc2)c1)S(C)(=O)=O	2%	2%	.	-10%	26µM*	-2%
CCOC(=O)c1c(NC(=O)COC(=O)Cc2c[nH]c3ccccc23)sc(C(=O)N(C)C)c1C	10%	5%	.	-3%	-22%	2%
NNc1nc(-c2ccccc2)nc2sc3c(c12)CCCC3	2.2µM*	0.54µM*	-47%	1.3µM*	?	3.5µM*
COc1ccccc1NC(=O)Nc1cc(F)ccc1F	2%	24µM*	6%	3%	-3%	11%
SMILES	Rab9 prom act	FLuc modulator	SMN2 splice up	ELG1 genotoxic	ELG1 DNA repair	NPC1 prom act
Cc1nc(-c2ccccc2)sc1C(=O)NN	-10%	4%	-32%	-9%	-27%	-5%
CCCOc1ccc(NC(=O)CC2C(=O)N(c3ccc(C)cc3)C(=O)N2C(C)C)cc1 (configuration not stated)	.	-2%	.	.	.	.
CC(OC(=O)c1cccc(S(=O)(=O)N2CCCC2)c1)C(=O)NC1CCCCC1C (configuration not stated)	-1%	1%	.	-1%	22%	-2%
Cc1cc(NC(=O)C(C)C)cc(-c2nc3ncccc3o2)c1O	.	3%	2%	.	.	.
COc1ccc(C(=O)COC(=O)c2n[nH]c3ccccc23)c(OC)c1	3.5µM*	6µM*	.	15%	?	3.2µM*
CCc1cc(C(=O)NNC(=S)NC2CCCCC2)cs1	3.5µM*	-11%	.	-4%	?	3.5µM*
COc1cc2c(cc1NC(=O)c1cccnc1)oc1ccccc12	?	15µM*	?	?	?	?
O=C(CN1CCOCC1)NNC(=O)c1ccc(Cl)cc1	.	.	.	0%	-1%	.
Cn1nccc1C(=O)Oc1cccc(/C=N/NC(=O)c2ccccc2O)c1	9%	9.5µM*	.	?	?	-1%
CC1CN(C(=O)N2CCC(C(=O)NCCC3=CCCCC3)CC2)c2ccccc2O1 (configuration not stated)	.	-8%	.	.	.	.
O=C(OCc1c(F)cccc1Cl)c1cccnc1Cl	-8%	5%	.	-2%	1%	1%
COc1ccc(C(=O)O/N=C(\C)c2nccs2)cc1	15%	0.48µM*	.	1%	28%	-2%
Cc1c(CCNC(=O)Cc2ccccc2)sc2nc(-c3ccc(F)cc3)nn12	.	-14%	.	.	.	.
Cc1cc(C)n(-c2cc(N3CCN(C(=O)c4cccc(F)c4)CC3)ccc2[N+](=O)[O-])n1	-5%	-2%	-30%	-3%	21µM*	1%
Cc1ccccc1-c1noc(CCC(=O)Nc2cccc(C)c2C)n1	.	-2%	-2%	.	.	.
CCSc1nc(-c2ccccc2)cc(=O)[nH]1	14%	-1%	.	9%	?	-3%
O=C(c1ccccc1)c1cccn1CC(=O)N1CCc2ccccc2C1	4%	-8%	.	2%	-1%	-5%
Cc1cc(NC(=O)C2CC2)n(-c2nc3ccccc3s2)n1	18%	15µM*	0%	7%	0%	-1%
Cc1sc2nc3n(c(=O)c2c1C)CCCCC3	1%	-5%	18%	0%	?	-5%
O=C(Nc1nc(-c2ccccn2)cs1)c1ccc(Br)s1	-3%	19µM*	-96%	?	-3%	-3%
O=C(/C=C/c1ccc2c(c1)OCO2)c1ccco1	?	2.1µM*	2%	?	?	26%
COc1ccc(C)cc1NC(=O)C1CCCN(c2ncnc3onc(C)c23)C1 (configuration not stated)	.	1%	.	.	.	.
